FECH inh: inhibitors of human ferrochelatase, primary screen, biochemical, purified FECH, Ni-mesoporphyrin absorbance. AID 1671448, 2021. Ferrochelatase, mitochondrial (Homo sapiens), P22830. calls only at 10 µM (by protocol). Ni-mesoporphyrin absorbance 550 nm. 20,000 tested, 3.3% active;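 active means enzyme reaction rate more than 3 SD below the solvent-only control wells on the same plate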;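 further: lower slope than DMSO wells means FECH inhibition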
* = called active by the depositor. This is one part of a sample in which hits are shown more often than they occur.

Cc1ccc(C)c(CN2CCCN(Cc3ccccc3)S2(=O)=O)c1 was read as FECH inh inactive.
Screening c1cc(C2NCCc3[nH]cnc32)c2cc[nH]c2c1 (stereo unspecified) returned FECH inh inactive.
Screening NCCc1cccc(-c2ccc(F)cc2Cl)c1 returned FECH inh inactive.
NC(=O)c1ccc(NC(=O)c2cccn(Cc3cccc(Cl)c3)c2=O)cc1 was read as FECH inh inactive.
For Cc1ccc(C)c(Cn2cccc(C(=O)Nc3nc(C)cs3)c2=O)c1 the results were FECH inh inactive.
`NC(=O)c1ccccc1NC(=O)c1cccn(Cc2cccc(Cl)c2)c1=O` gave FECH inh inactive.
`CCC(NC(C)=O)C1=CCN(CCc2c[nH]c3ccccc23)CC1` (stereo unspecified) gave FECH inh inactive.
O=C(Nc1ccon1)c1cccn(Cc2cccc(Cl)c2)c1=O was read as FECH inh active.
Screening c1ccc2[nH]c(C3NCCc4[nH]cnc43)nc2c1 (stereo unspecified) returned FECH inh active.
For Cc1nccnc1N1C[C@H](c2cccc(F)c2F)[C@@H]2[C@H]1C1CCN2CC1 the results were FECH inh inactive.
